From PubChem BioAssay (EPA / NIEHS)
Inconclusive results are not listed. Calls of active or inactive are those of the source. The calls were made as follows, unless noted: active = hit-call score of the fitted dose curve at least 0.9, where 1 is the maximum; inactive = score below 0.9.

How the values were obtained:
[1] = BSK_3C_Proliferation: Cell Proliferation Assessment in the BioMAP Diversity Plus: 3C Assay (AID 2283006); details: primary human endothelial cells (HUVEC);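 as to AC50: potency may reflect either rise or fall in cell number versus DMSO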
Procedure, shortened: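 Read-out is total protein by SRB absorbance at 560 nm, taken as a proxy for relative cell number. Primary human umbilical vein endothelium cultured below confluence was dosed for 48 h, TCA-fixed and SRB-stained; curves were fitted bidirectionally versus DMSO.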

[2] = molecular target: Nuclear receptor subfamily 1 group I member 2 (Homo sapiens) (UniProt O75469); assay: ATG_PXR_TRANS: Attagene TRANS-FACTORIAL HepG2 Assay for human Pregnane X Receptor (PXR) (AID 2283008; active = hit-call score of the fitted dose curve at least 0.9, where 1 is the maximum)
Procedure, shortened: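 Measures mRNA induction of a GAL4-UAS-driven reporter in human HepG2 cells transiently expressing PXR fused to Gal4, following 24 h treatment. DMSO served as negative control and baseline.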

[3] = molecular target: human RAR-related Orphan Receptor beta (RORb), RORB (gene 6096) (UniProt Q92753); assay: ATG_RORb_TRANS: Attagene TRANS-FACTORIAL HepG2 Assay for human RAR-related Orphan Receptor beta (RORb) (AID 2283010; active = hit-call score of the fitted dose curve at least 0.9, where 1 is the maximum)
Procedure, shortened: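 Readout is reporter-gene mRNA induction, detected as fluorescence after RT-PCR and capillary electrophoresis, fitted for gain of signal against DMSO controls. Transiently transfected HepG2 liver cells carrying GAL4-UAS reporter constructs were treated for 24 hours.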

[4] = molecular target: human Thyroid Receptor alpha (THRa1), THRA (gene 7067) (UniProt P10827); assay: ATG_THRa1_TRANS: Attagene TRANS-FACTORIAL HepG2 Assay for human Thyroid Receptor alpha (THRa1) (AID 2283014; active = hit-call score of the fitted dose curve at least 0.9, where 1 is the maximum)
Procedure, shortened: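 Transient HepG2 transfection, NR-Gal4 chimera driving GAL4-UAS reporters; 24 h compound exposure; total RNA, oligo(dT) RT, PCR, fluorescent primer extension, capillary electrophoresis. Upward direction vs DMSO control.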

[5] = read-out: E-selectin (Homo sapiens) (UniProt P16581); assay: BSK_3C_Eselectin: BioMAP Diversity Plus: 3C Assay for Eselectin Biomarker Activity (AID 2283015); details: primary human endothelial cells (HUVEC); actives raise or lower the signal
Procedure, shortened: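 HUVEC, 3C stimulation; compound exposure 24 h; E-selectin by ELISA; gain- or loss-of-signal fitted bidirectionally vs DMSO baseline.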

[6] = read-out: Interleukin-1 alpha (IL1a), IL1A (gene 3552); assay: BSK_BE3C_IL1a: BioMAP Diversity Plus: BE3C Assay for Interleukin-1 alpha (IL1a) Biomarker Activity (AID 2283016); details: primary human bronchial epithelial cells; actives raise or lower the signal
Procedure, shortened: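 BE3C primary human bronchial epithelium; cpd 24 h; IL-1a by ELISA; bidirectional fit vs DMSO; parallel SRB (0.1% SRB, 10% TCA fix, 560 nm) for cytotoxicity.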

[7] = read-out: Monocyte Chemoattractant Protein-1 (MCP1), CCL2 (gene 6347); assay: BSK_4H_MCP1: BioMAP Diversity Plus: 4H Assay for Monocyte Chemoattractant Protein-1 (MCP1) Biomarker Activity (AID 2283018); details: primary human endothelial cells (HUVEC); actives raise or lower the signal
Procedure, shortened: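 ELISA read-out of MCP-1 from human vascular endothelial primary cells taken at 24 hours after compound exposure. Activity was fitted in both directions relative to DMSO, which served as negative control.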

[8] = read-out: Human Leukocyte Antigen - DR isotype (HLADR), HLA-DRA (gene 3122); assay: BSK_3C_HLADR: BioMAP Diversity Plus: 3C Assay for Human Leukocyte Antigen - DR isotype (HLADR) Biomarker Activity (AID 2283019); details: primary human endothelial cells (HUVEC); actives raise or lower the signal
Procedure, shortened: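 HUVEC, 3C stimulation, 24 h post-dose; HLA-DR by ELISA; bidirectional curve fit vs DMSO baseline; gain or loss of signal scored.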

[9] = read-out: Interleukin-8 (IL8), CXCL8 (gene 3576); assay: BSK_3C_IL8: BioMAP Diversity Plus: 3C Assay for Interleukin-8 (IL8) Biomarker Activity (AID 2283020); details: primary human endothelial cells (HUVEC); actives raise or lower the signal
Procedure, shortened: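 ELISA read-out of IL-8 from human umbilical vein endothelium, measured 24 h after chemical dosing. Activity is expressed relative to DMSO negative control, with both increases and decreases fitted.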

[10] = read-out: Monokine induced gamma interferon (MIG), CXCL9 (gene 4283); assay: BSK_3C_MIG: BioMAP Diversity Plus: 3C Assay for Monokine induced gamma interferon (MIG) Biomarker Activity (AID 2283021); details: primary human endothelial cells (HUVEC); actives raise or lower the signal
Procedure, shortened: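 Read-out is ELISA detection of MIG on human umbilical vein endothelial cells, taken 24 h after dosing. Gain or loss of signal was scored relative to DMSO controls using bidirectional curve fitting.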

[11] = molecular target: human Vitamin D Receptor (VDR), VDR (gene 7421) (UniProt P11473); assay: ATG_VDR_TRANS: Attagene TRANS-FACTORIAL HepG2 Assay for human Vitamin D Receptor (VDR) (AID 2283022; active = hit-call score of the fitted dose curve at least 0.9, where 1 is the maximum)
Procedure, shortened: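 RT-PCR/capillary electrophoresis read-out of reporter mRNA induction in transiently transfected HepG2; 24 h dosing; chimeric NR-Gal4 (TRANS format); gain-of-signal fit against DMSO baseline.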

[12] = BSK_3C_SRB: Viability Assessment in the BioMAP Diversity Plus: 3C Assay (AID 2283023); details: primary human endothelial cells (HUVEC);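 also: fitted both ways against DMSO so a hit may be signal rise or drop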
Procedure, shortened: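 HUVEC, 24 h post-dose; 10% TCA fix, 0.1% SRB stain, A560 nm. Bidirectional curve fit vs DMSO negative control.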

[13] = read-out: Matrix Metallopeptidase 1 (MMP1), MMP1 (gene 4312); assay: BSK_BE3C_MMP1: BioMAP Diversity Plus: BE3C Assay for Matrix Metallopeptidase 1 (MMP1) Biomarker Activity (AID 2283024); details: primary human bronchial epithelial cells; actives raise or lower the signal
Procedure, shortened: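 Human bronchial epithelial cells (BE3C system) exposed to compound for 24 h; MMP1 then quantified by ELISA. Activity was fitted in both directions relative to DMSO.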

[14] = molecular target: Peroxisome proliferator-activated receptor gamma (Homo sapiens) (UniProt P37231); assay: ATG_PPARg_TRANS: Attagene TRANS-FACTORIAL HepG2 Assay for human Peroxisome Proliferator-activated Receptor-gamma (PPARg) (AID 2283007; active = hit-call score of the fitted dose curve at least 0.9, where 1 is the maximum)
Procedure, shortened: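 Chimeric NR-Gal4 transactivation is measured in transiently transfected HepG2 cells by reporter mRNA induction at 24 h. Detection uses RT-PCR with fluorescent labelling and capillary electrophoresis; DMSO defines baseline.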

[15] = molecular target: Retinoic acid receptor RXR-alpha (Homo sapiens) (UniProt P19793); assay: ATG_RXRa_TRANS: Attagene TRANS-FACTORIAL HepG2 Assay for human Retinoid X Receptor alpha (RXRa) (AID 2283012; active = hit-call score of the fitted dose curve at least 0.9, where 1 is the maximum)
Procedure, shortened: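 Transient transfection of human HepG2 with multiple GAL4-UAS reporter constructs; 24 h compound exposure; total RNA isolated, reverse-transcribed, PCR-amplified, 6-FAM labelled, HpaI-cut, resolved by capillary electrophoresis. Positive-direction fit versus DMSO.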

[16] = read-out: Monocyte Chemoattractant Protein-1 (MCP1), CCL2 (gene 6347); assay: BSK_3C_MCP1: BioMAP Diversity Plus: 3C Assay for Monocyte Chemoattractant Protein-1 (MCP1) Biomarker Activity (AID 2283017); details: primary human endothelial cells (HUVEC); actives raise or lower the signal
Procedure, shortened: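 HUVEC, 3C system; 24 h chemical exposure; MCP-1 by ELISA; bidirectional curve fit vs DMSO baseline.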

[17] = molecular target: human Retinoid X Receptor beta (RXRb), RXRB (gene 6257) (UniProt P28702); assay: ATG_RXRb_TRANS: Attagene TRANS-FACTORIAL HepG2 Assay for human Retinoid X Receptor beta (RXRb) (AID 2283013; active = hit-call score of the fitted dose curve at least 0.9, where 1 is the maximum)
Procedure, shortened: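 Transfect HepG2 with GAL4-UAS multi-reporter constructs (chimeric NR-Gal4, TRANS format); dose compound 24 h; isolate RNA, RT-PCR, FAM primer extension, HpaI digest; quantify by capillary electrophoresis; positive direction vs DMSO.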

[18] = molecular target: human RAR-related Orphan Receptor gamma (RORg), RORC (gene 6097) (UniProt P51449); assay: ATG_RORg_TRANS: Attagene TRANS-FACTORIAL HepG2 Assay for human RAR-related Orphan Receptor gamma (RORg) (AID 2283011; active = hit-call score of the fitted dose curve at least 0.9, where 1 is the maximum)
Procedure, shortened: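 Transient MRTU transfection of HepG2 (TRANS format, exogenous NR-Gal4 chimera). 24 h dosing. Total RNA → oligo(dT) RT → PCR → 6-FAM labelling → HpaI cut → CE. Gain vs DMSO.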

Measured: AC50

Sequence of Nuclear receptor subfamily 1 group I member 2 (Homo sapiens) (O75469 whole entry, looked up, the tested form may be a part): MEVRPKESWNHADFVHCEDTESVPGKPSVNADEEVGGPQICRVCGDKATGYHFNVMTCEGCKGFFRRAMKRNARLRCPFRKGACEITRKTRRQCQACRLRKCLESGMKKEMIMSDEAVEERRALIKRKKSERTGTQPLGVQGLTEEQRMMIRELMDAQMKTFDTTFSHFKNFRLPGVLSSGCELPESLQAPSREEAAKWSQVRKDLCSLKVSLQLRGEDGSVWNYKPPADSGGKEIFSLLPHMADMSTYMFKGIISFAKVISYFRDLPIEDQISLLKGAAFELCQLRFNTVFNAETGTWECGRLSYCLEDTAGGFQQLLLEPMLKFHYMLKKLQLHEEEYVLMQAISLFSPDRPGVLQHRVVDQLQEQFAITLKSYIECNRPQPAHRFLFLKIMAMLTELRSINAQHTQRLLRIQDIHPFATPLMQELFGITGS
Sequence of E-selectin (Homo sapiens) (P16581 whole entry, looked up): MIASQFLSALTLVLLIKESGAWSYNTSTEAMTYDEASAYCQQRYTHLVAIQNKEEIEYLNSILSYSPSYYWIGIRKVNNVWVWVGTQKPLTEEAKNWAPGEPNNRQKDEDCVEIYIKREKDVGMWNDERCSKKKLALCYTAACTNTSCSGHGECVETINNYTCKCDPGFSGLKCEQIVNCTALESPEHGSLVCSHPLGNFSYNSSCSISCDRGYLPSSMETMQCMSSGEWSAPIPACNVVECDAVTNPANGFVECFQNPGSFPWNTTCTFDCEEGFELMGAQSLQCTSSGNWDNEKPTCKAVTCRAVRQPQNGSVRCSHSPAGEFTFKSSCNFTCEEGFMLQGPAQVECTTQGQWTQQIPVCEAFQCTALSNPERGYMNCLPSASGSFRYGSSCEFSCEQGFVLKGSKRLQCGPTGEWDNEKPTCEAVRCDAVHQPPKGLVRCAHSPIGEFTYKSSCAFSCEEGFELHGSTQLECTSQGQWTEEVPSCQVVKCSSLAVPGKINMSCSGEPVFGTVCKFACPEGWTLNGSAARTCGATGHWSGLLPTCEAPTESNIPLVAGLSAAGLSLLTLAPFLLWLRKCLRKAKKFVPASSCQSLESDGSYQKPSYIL
Sequence of human Thyroid Receptor alpha (THRa1), THRA (gene 7067) (P10827 whole entry, looked up, the tested form may be a part): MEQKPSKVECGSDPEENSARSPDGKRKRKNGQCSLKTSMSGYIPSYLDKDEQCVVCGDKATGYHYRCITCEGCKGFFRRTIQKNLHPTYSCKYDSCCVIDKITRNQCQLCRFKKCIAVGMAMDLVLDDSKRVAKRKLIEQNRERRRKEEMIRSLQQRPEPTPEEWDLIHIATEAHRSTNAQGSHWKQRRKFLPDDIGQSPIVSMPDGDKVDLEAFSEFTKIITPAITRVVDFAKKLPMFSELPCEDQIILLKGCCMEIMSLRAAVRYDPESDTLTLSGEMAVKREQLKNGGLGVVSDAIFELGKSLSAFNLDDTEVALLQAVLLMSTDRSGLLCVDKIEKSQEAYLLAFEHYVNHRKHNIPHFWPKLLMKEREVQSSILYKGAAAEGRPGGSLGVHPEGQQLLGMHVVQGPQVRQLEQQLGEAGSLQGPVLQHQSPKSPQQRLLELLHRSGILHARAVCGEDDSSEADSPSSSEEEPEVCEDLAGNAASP
Sequence of Peroxisome proliferator-activated receptor gamma (Homo sapiens) (P37231 whole entry, looked up, the tested form may be a part): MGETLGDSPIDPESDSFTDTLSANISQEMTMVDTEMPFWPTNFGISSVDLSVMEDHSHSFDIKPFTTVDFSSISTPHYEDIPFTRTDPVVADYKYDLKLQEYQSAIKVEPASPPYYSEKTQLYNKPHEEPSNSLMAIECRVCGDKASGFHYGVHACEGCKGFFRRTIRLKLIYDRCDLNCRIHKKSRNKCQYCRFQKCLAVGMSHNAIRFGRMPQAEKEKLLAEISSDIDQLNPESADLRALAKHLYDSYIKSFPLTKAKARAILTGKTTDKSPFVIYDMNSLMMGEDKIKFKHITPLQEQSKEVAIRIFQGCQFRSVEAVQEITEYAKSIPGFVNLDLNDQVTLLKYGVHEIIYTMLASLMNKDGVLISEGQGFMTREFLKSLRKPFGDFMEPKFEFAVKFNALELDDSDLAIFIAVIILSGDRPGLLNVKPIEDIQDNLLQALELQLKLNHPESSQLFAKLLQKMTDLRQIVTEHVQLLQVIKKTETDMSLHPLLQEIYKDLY
Sequence of human Vitamin D Receptor (VDR), VDR (gene 7421) (P11473 whole entry, looked up, the tested form may be a part): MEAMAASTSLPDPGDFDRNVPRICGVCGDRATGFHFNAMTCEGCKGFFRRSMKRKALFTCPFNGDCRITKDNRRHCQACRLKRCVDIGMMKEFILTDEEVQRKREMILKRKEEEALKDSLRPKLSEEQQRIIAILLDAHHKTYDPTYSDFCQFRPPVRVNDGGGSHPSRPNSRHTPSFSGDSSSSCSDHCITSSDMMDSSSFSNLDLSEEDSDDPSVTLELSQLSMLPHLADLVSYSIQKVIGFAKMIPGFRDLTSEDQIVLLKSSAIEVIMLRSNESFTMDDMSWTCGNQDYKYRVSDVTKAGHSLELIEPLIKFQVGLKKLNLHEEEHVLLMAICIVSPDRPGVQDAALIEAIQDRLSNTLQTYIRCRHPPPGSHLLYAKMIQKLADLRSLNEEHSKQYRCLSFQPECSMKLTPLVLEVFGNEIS
Sequence of human RAR-related Orphan Receptor gamma (RORg), RORC (gene 6097) (P51449 whole entry, looked up, the tested form may be a part): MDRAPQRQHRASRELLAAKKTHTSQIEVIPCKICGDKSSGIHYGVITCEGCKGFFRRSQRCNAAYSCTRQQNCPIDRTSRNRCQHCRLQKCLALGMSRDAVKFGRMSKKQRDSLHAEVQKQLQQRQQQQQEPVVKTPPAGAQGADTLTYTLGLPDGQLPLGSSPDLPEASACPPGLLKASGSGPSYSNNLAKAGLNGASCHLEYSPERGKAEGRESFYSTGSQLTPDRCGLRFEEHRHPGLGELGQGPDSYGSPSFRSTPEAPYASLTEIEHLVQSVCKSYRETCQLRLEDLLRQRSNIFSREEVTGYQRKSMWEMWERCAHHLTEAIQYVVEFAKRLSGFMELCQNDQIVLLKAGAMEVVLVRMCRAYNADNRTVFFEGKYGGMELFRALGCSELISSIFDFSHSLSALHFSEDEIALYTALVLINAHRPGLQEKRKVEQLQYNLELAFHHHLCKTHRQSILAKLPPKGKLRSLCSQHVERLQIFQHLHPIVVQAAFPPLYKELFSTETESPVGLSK
Sequence of human RAR-related Orphan Receptor beta (RORb), RORB (gene 6096) (Q92753 whole entry, looked up, the tested form may be a part): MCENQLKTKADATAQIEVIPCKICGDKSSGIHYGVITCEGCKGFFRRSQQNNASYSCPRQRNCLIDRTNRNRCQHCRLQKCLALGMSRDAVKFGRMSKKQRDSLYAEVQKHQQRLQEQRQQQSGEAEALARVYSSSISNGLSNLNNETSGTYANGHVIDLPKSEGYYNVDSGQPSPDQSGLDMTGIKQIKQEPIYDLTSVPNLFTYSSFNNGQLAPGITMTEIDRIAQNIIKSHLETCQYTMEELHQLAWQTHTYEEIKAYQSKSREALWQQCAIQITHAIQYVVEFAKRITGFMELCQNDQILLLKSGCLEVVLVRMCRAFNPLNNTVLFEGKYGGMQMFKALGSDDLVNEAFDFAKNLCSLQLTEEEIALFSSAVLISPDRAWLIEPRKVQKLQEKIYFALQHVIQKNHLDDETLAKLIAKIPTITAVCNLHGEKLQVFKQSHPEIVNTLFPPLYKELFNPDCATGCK
Sequence of Retinoic acid receptor RXR-alpha (Homo sapiens) (P19793 whole entry, looked up, the tested form may be a part): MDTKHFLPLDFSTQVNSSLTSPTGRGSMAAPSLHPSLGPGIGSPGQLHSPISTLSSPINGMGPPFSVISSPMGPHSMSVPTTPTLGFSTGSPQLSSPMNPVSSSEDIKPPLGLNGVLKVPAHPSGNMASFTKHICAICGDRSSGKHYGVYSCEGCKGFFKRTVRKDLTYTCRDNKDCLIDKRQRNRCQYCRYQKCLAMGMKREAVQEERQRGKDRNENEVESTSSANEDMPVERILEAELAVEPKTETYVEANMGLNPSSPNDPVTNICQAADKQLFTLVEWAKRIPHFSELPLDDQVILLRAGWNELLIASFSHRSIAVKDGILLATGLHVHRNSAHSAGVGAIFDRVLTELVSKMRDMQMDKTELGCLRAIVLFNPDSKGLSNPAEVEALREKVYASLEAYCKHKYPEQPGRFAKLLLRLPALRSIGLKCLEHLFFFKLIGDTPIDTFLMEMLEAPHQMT
Sequence of human Retinoid X Receptor beta (RXRb), RXRB (gene 6257) (P28702 whole entry, looked up, the tested form may be a part): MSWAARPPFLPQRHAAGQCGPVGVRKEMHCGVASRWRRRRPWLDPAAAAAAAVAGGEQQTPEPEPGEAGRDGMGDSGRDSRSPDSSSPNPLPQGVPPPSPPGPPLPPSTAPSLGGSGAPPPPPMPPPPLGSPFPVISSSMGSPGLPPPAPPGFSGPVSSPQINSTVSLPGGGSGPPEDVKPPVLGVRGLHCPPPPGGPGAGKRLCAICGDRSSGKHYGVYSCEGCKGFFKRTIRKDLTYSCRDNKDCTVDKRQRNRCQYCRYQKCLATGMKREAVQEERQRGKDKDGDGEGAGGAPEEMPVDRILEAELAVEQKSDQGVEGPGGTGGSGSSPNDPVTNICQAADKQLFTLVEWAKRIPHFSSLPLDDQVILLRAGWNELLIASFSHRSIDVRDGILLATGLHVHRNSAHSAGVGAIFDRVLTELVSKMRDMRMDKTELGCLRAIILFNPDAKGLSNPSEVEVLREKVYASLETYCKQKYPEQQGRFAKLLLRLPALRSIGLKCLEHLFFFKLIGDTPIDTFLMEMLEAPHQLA

N#Cc1cccnc1
inactive: [1] | [2] | [3] | [4] | [5] | [6] | [7] | [8] | [9] | [10] | [11] | [12] | [13]

O=S(=O)(c1ccc(Cl)cc1)c1cc(Cl)c(Cl)cc1Cl
active: [1] 5.2 µM | [14] 7.66 µM | [2] 1.25 µM | [16] 20 µM | [8] 5.27 µM | [9] 3.97 µM | [12] 5.42 µM
inactive: [15] | [5] | [6] | [7] | [11] | [13]

[Cl][Sn]([c]1ccccc1)([c]1ccccc1)[c]1ccccc1
active: [1] 0.0518 µM | [14] 0.0464 µM | [15] 0.233 µM | [17] 0.000965 µM | [5] 0.154 µM | [6] 0.126 µM | [16] 0.292 µM | [7] 0.066 µM | [8] 0.0817 µM | [9] 0.298 µM | [12] 0.188 µM | [13] 0.36 µM
inactive: [4] | [11]

CCOP(=O)(OCC)OC(=CCl)c1ccc(Cl)cc1Cl
inactive: [6] | [10] | [13]
active: [1] 28.9 µM | [14] 27.4 µM | [2] 0.62 µM | [5] 29.2 µM | [16] 35.4 µM | [7] 20 µM | [8] 32.7 µM | [9] 3.97 µM | [12] 29 µM

CC(C)(COCC1CO1)COCC1CO1 (configuration not stated)
inactive: [14] | [18] | [4] | [5] | [6] | [7] | [9] | [11] | [12] | [13]
active: [1] 20 µM | [8] 20 µM

CCN(CC)C(=O)C(Cl)=C(C)OP(=O)(OC)OC
inactive: [1] | [14] | [3] | [18] | [4] | [5] | [6] | [16] | [7] | [8] | [9] | [12] | [13]
